In PubChem BioAssay (EPA / NIEHS):
Activity calls are given as the source filed them. Rule for the calls: active = hit-call score of the fitted dose curve at least 0.9, where 1 is the maximum; inactive = score below 0.9.

The compounds below were run on Glutamate-cysteine ligase catalytic (GCLC), GCLC (gene 2729) (assay: LTEA_HepaRG_GCLC: Life Technologies and Expression Analysis (LTEA) Assay for Glutamate-cysteine ligase catalytic (GCLC) using HepaRG (AID 2283498)). Details: mRNA level, 48 h; actives raise or lower the signal.
Experimental: LTEA_HepaRG is a cell based, multiplexed-readout assay that uses HepaRG, a human liver cell line, with measurements taken at 48 hours after chemical dosing on a 96-well plate.LTEA_HepaRG_GCLC is one of 102 assay component(s) measured in the LTEA HepaRG cell culture assay. It is a marker of Oxidative Stress.Data from the assay component LTEA_HepaRG_GCLC was analyzed into 1 endpoint. This assay endpoint, LTEA_HepaRG_GCLC, was analyzed with bidirectional fitting relative to DMSO as the negative control and baseline of activity. Using a type of inducible reporter, measures of mRNA induction for gain or loss-of-signal activity can be used to understand regulation of transcription factor activity. To generalize the intended target to other relatable targets, this assay endpoint is annotated to the ligase intended target family, where the subfamily is C-N ligase.
A total of 1060 chemcials from the ToxCast library were tested in eight-point concentration-response experiments. Cell culture and cytotoxicity assays were conducted at Thermo Fisher Scientific's Custom Services facility (Madison, WI). A single lot of human HepaRG cells (Thermo Fisher Scientific, Frederick, MD) was used for the cell culture experiments. 96-well format collagen type I coated plates of human HepaRG cells were prepared using established methods. Briefly, cryopreserved HepaRG cells were thawed, plated at a density of approximately 100,000 cells/well in HepaRG Thaw, Plate, and General Purpose media (HPRG770, Thermo Fisher Scientific), and incubated for 48 hours. 0.5% DMSO was selected as vehicle control to balance the requisite need of DMSO in HepaRG cultures to maintain differentiation (for example, baseline metabolism, proportions of hepatocytes vs. cholangiocytes), while enabling further hepatic receptor pathway activation (for example, PXR and CAR) in response to chemical exposure. 48 hours after plating, the culture medium was replaced with HepaRG Serum-Free Incudtion Media. Cells were exposed to each test chemical in duplicate and maintained in CO2 incubators for another 48 hours. Chemical plates were thawed to room temperature and 200x concentrations of treatment groups were prepared. 8-point conentration-reponse curves were made with the highest exposure at 100 uM, followed by half-log dilutions, all in 0.5% DMSO. Each test plate contained variouse controls, induction positive controls (1mM phenobarbital), cytotoxicity positive controls ([…] aflatoxin B1), vehicle controls (0.5% DMSO), and total lysis controls (0.5% DMSO). Cell morphology images were taken using an Essen IncuCyte FLR automated microscope, with six 96-well plates imaged in about 24 minutes. Images were captured and exported and JPEG files. Spent culture media was transfered to black-well plates for the LDH assay, and remaining media was sorted at -80 C for later use. Cells were treated with RLT buffer and frozen until shipped for gene expression analysis. Total RNA was isolated from the cell suspension in 75 uL of Buffer RLT (Qiagen, Germantown, MD 20874) by Quintiles/Expression Analysis (Durham, NC) using a custom isolation procedure. Total RNA from each plate well was transferred to a preamplification plate. Fluidigm's 96.96 Dynamic ArrayTM (Fluidigm, Amsterdam, the Netherlands) technology was used for gene expression analyses by quantitative reverse transcription polymerase chain reaction (qRT-PCR, performed by Quintiles/Expression Analysis, Durham, NC)89. Standard TaqManTM Assays (Applied Biosystems/ThermoFisher Scientific, Foster City, CA) were used to assess the expression of 93 genes selected based on their selectivity and sensitivity to important hepatic receptors known to be modulated by environmental chemicals; importance in human hepatocyte functionality; and hepatotoxicity. […]

Question: For `O=C1CCC(N2C(=O)c3ccccc3C2=O)C(=O)N1` (stereo not given), which outcome is on record?
Answer: inactive

Question: How did the outcome turn out when `CC(C)=CCC/C(C)=C\CO` was run?
Answer: inactive

Question: With `CCCCCCCCCCCCc1ccccc1` as the compound, how does the outcome read?
Answer: inactive

Question: `O=C1OC(=O)C2C3C=CC(C3)C12` (stereo not given) was tested. Which outcome did it give?
Answer: inactive

Question: Which outcome does the source give for `CC(C)CC(C)(O)C#CC(C)(O)CC(C)C` (stereo not given) here?
Answer: inactive

Question: With `COCCOc1cc2cc(C(=O)NC3CCN(C(C)C)CC3)n(CC(=O)Nc3ccc(Cl)cn3)c2cn1` as the compound, how does the outcome read?
Answer: inactive

Question: Which outcome does the source give for `CCOC(=O)c1ccc(C2CCC(NC[C@H](O)COc3ccc(O)c(NS(C)(=O)=O)c3)CC2)cc1` (stereo not given in full) here?
Answer: inactive

Question: Which outcome does the source give for `CC[C@H](C)C(=O)O[C@H]1C[C@@H](C)C=C2C=C[C@H](C)[C@H](CC[C@@H]3C[C@@H](O)CC(=O)O3)[C@H]21` here?
Answer: inactive

Question: Which outcome does the source give for `Nc1nc2ncc(CNc3ccc(C(=O)N[C@@H](CCC(=O)O)C(=O)O)cc3)nc2c(=O)[nH]1` here?
Answer: inactive

Question: Which AC50 does the source give for `CCOc1cccc(-n2cc(C(=O)N3CCN(c4cc(C(=O)O)c5ccccc5c4)CC3)nc2-c2ccc(C)cc2)c1` here?
Answer: 79.2 µM (active)

Question: For `CCCCCCCCO`, which outcome is on record?
Answer: inactive

Question: How did the outcome turn out when `C[C@](N)(Cc1ccc(O)c(O)c1)C(=O)O` was run?
Answer: inactive

Question: How did the outcome turn out when `On1ccccc1=S` was run?
Answer: inactive

Question: For `CC(C)CCCCCCCOC(=O)CCCCC(=O)OCCCCCCCC(C)C`, which outcome is on record?
Answer: inactive

Question: `COC(=O)CC(=O)OC` was tested. Which outcome did it give?
Answer: inactive

Question: `O=P(OC(CCl)CCl)(OC(CCl)CCl)OC(CCl)CCl` was tested. Which AC50 did it give?
Answer: 89.5 µM (active)

Question: For `CCCC(=O)OCC`, which outcome is on record?
Answer: inactive

Question: With `CC(C)=CCCC(C)CCO` (stereo not given) as the compound, how does the outcome read?
Answer: inactive

Question: How did the outcome turn out when `CCCCCCCCCCCCCCCO` was run?
Answer: inactive

Question: `O=C(O)c1cc(N=Nc2ccc(S(=O)(=O)Nc3ccccn3)cc2)ccc1O` was tested. Which outcome did it give?
Answer: inactive

Question: How did the outcome turn out when `CC[C@H]1CC[C@H](NCc2cc3c(cc2OC)[C@H]2C[C@H]2C(=O)N3C)[C@H](c2ccccc2)N1` was run?
Answer: inactive

Question: `C1N2CN3CN1CN(C2)C3` was tested. Which outcome did it give?
Answer: inactive

Question: How did the AC50 turn out when `Cc1[nH]cnc1C[C@H]1CCc2c(C)c3ccccc3n2C1=O` was run?
Answer: 29.7 µM (active)

Question: For `Cc1ccc(C)c(O)c1`, which outcome is on record?
Answer: inactive

Question: How did the outcome turn out when `COC(=O)c1c(Cl)c(Cl)c(C(=O)OC)c(Cl)c1Cl` was run?
Answer: inactive

Question: For `CC(=O)c1ccc2c(c1)[C@H](NC(=O)c1ccc(F)cc1)[C@@H](O)C(C)(C)O2`, which outcome is on record?
Answer: inactive

Question: Which outcome does the source give for `CCOC(=O)COc1ccc2c(c1)CC(NCC(O)c1cccc(Cl)c1)CC2` (stereo not given) here?
Answer: inactive

Question: How did the outcome turn out when `Nc1cccc(N)c1` was run?
Answer: inactive

Question: Which outcome does the source give for `Cn1c(=O)cc(Oc2ccc(F)cc2F)c2cnc(NCC(C)(C)O)nc21` here?
Answer: inactive

Question: With `O=C1CCCCCN1` as the compound, how does the outcome read?
Answer: inactive

Question: With `CNS(=O)(=O)c1cc(C(=O)N2CCC(CCN3C4CCC3CC(n3c(C)nc5ccccc53)C4)(c3cccc(F)c3)CC2)c(Cl)cc1F` (stereo not given) as the compound, how does the outcome read?
Answer: inactive

Question: With `CC(C)CCCCCCOC(=O)c1ccc(C(=O)OCCCCCCC(C)C)c(C(=O)OCCCCCCC(C)C)c1` as the compound, how does the outcome read?
Answer: inactive

Question: For `O=C(O)CC(O)C(=O)O` (stereo not given), which outcome is on record?
Answer: inactive

Question: Which outcome does the source give for `CC1=CC(=O)CC(C)(C)C1` here?
Answer: inactive

Question: How did the outcome turn out when `Nc1ccc(Nc2ccccc2)cc1` was run?
Answer: inactive

Question: `Oc1ccc2c(c1)-c1ccccc1C2` was tested. Which outcome did it give?
Answer: inactive

Question: How did the outcome turn out when `CCCCC(CC)COC(=O)c1ccc(C(=O)OCC(CC)CCCC)cc1` (stereo not given) was run?
Answer: inactive

Question: Which outcome does the source give for `Cc1ccc(N)cc1O` here?
Answer: inactive

Question: `CCn1nc(Cc2ccccc2)cc1C1CCN(C[C@H]2C[C@H](N(C)[C@@H](C(=O)O)C(C)C)C[C@@H]2c2cccc(F)c2)CC1` was tested. Which outcome did it give?
Answer: inactive

Question: Which outcome does the source give for `Cc1ccc(O)cc1` here?
Answer: inactive
